Data as given in PubChem BioAssay AID1159580 (chemical genetic matrix, 2015).
Among all 5,500 compounds or so, about 2,000 (36%) were called active. Inconclusive results (about 18%) are left out. Rule as the data show it: active = normalized growth mostly below about 0.91 (no sharp cut-off); inconclusive = no clear call, values can overlap the other calls; inactive = mostly above about 0.92. The list shows a part of the results.

Assay: chemical genetic growth profiling, strain panel (AID 1159580);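 also: tested at 20 µM; growth read once vehicle control cultures reached saturation at 30 °C; 1 = growth at the plate median or of vehicle wells; lower values mean less growth of the strain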
Details: growth OD

Measured: normalized growth

C[CH2][Hg][S]c1ccccc1C(=O)O
active: S. cerevisiae deletion strains, locus YJR075W, strain HOC1, hits give low values 0.0601 | S. cerevisiae deletion strains, locus YKL009W, strain mrt4, hits give low values 0.078 | S. cerevisiae deletion strains, locus YKL068W, hits give low values 0.0532 | S. cerevisiae deletion strains, locus YKL085W, strain MDH1 (second series), hits give low values 0.0507 | S. cerevisiae deletion strains, locus YKL085W, strain MDH1, hits give low values 0.0507 | S. cerevisiae deletion strains, locus YKL160W, strain elf1, hits give low values 0.0622 | S. cerevisiae deletion strains, locus YKL190W, strain CNB1, hits give low values 0.0466 | S. cerevisiae deletion strains, locus YKR001C, strain vps1, hits give low values 0.0606 | S. cerevisiae deletion strains, locus YKR026C, strain gcn3, hits give low values 0.0601 | S. cerevisiae deletion strains, locus YKR091W, strain srl3, hits give low values 0.0575 | S. cerevisiae deletion strains, locus YLL001W, strain dnm1, hits give low values 0.058 | S. cerevisiae deletion strains, locus YLL026W, hits give low values 0.0549 | S. cerevisiae deletion strains, locus YLL041C, strain sdh2, hits give low values 0.0553 | S. cerevisiae deletion strains, locus YLR027C, strain aat2, hits give low values 0.0538 | S. cerevisiae deletion strains, locus YLR039C, strain RIC1, hits give low values 0.0815 | S. cerevisiae deletion strains, locus YLR058C, strain SHM2, hits give low values 0.0473 | S. cerevisiae deletion strains, locus YLR102C, strain apc9, hits give low values 0.0603 | S. cerevisiae deletion strains, locus YLR113W, strain HOG1, hits give low values 0.153 | S. cerevisiae deletion strains, locus YLR221C, strain rsa3, hits give low values 0.0597 | S. cerevisiae deletion strains, locus YLR258W, strain gsy2, hits give low values 0.0592 | S. cerevisiae deletion strains, locus YLR262C, strain YPT6 (second series), hits give low values 0.0742 | S. cerevisiae deletion strains, locus YLR262C, strain YPT6, hits give low values 0.105 | S. cerevisiae deletion strains, locus YLR268W, strain sec22, hits give low values 0.0621 | S. cerevisiae deletion strains, locus YLR320W, strain mms22, hits give low values 0.0814 | S. cerevisiae deletion strains, locus YLR330W, strain CHS5, hits give low values 0.0525 | S. cerevisiae deletion strains, locus YLR342W, strain FKS1 (second series), hits give low values 0.0638 | S. cerevisiae deletion strains, locus YLR342W, strain FKS1, hits give low values 0.0616 | S. cerevisiae deletion strains, locus YLR357W, strain rsc2, hits give low values 0.112 | S. cerevisiae deletion strains, locus YLR370C, strain arc18, hits give low values 0.0588 | S. cerevisiae deletion strains, locus YLR371W, strain rom2, hits give low values 0.0587 | S. cerevisiae deletion strains, locus YLR384C, strain iki3, hits give low values 0.0582 | S. cerevisiae deletion strains, locus YLR418C, strain cdc73, hits give low values 0.0891 | S. cerevisiae deletion strains, locus YML016C, strain PPZ1, hits give low values 0.0465 | S. cerevisiae deletion strains, locus YML032C, strain rad52, hits give low values 0.0656 | S. cerevisiae deletion strains, locus YML120C, strain ndi1, hits give low values 0.0572 | S. cerevisiae deletion strains, locus YML124C, strain tub3, hits give low values 0.0558 | S. cerevisiae deletion strains, locus YMR058W, strain fet3, hits give low values 0.0565 | S. cerevisiae deletion strains, locus YMR078C, strain ctf18, hits give low values 0.0699 | S. cerevisiae deletion strains, locus YMR125W, strain sto1, hits give low values 0.0708 | S. cerevisiae deletion strains, locus YMR129W, hits give low values 0.0561 | S. cerevisiae deletion strains, locus YMR205C, strain PFK2, hits give low values 0.0823 | S. cerevisiae deletion strains, locus YMR223W, strain ubp8, hits give low values 0.0597 | S. cerevisiae deletion strains, locus YMR231W, strain pep5, hits give low values 0.0664 | S. cerevisiae deletion strains, locus YMR263W, strain SAP30, hits give low values 0.0559 | S. cerevisiae deletion strains, locus YMR307W, strain GAS1, hits give low values 0.0969 | S. cerevisiae deletion strains, locus YNL067W, strain RPL9B, hits give low values 0.0481 | S. cerevisiae deletion strains, locus YNL071W, strain lat1, hits give low values 0.0589 | S. cerevisiae deletion strains, locus YNL128W, strain TEP1, hits give low values 0.0596 | S. cerevisiae deletion strains, locus YNL153C, strain GIM3, hits give low values 0.0483 | S. cerevisiae deletion strains, locus YNL183C, strain NPR1, hits give low values 0.004 | S. cerevisiae deletion strains, locus YNL209W, strain ssb2, hits give low values 0.057 | S. cerevisiae deletion strains, locus YNL233W, strain BNI4, hits give low values 0.0515 | S. cerevisiae deletion strains, locus YNL248C, strain rpa49, hits give low values 0.0737 | S. cerevisiae deletion strains, locus YNL250W, strain rad50, hits give low values 0.0619 | S. cerevisiae deletion strains, locus YNL271C, strain bni1, hits give low values 0.0596 | S. cerevisiae deletion strains, locus YNL298W, strain CLA4, hits give low values 0.0571 | S. cerevisiae deletion strains, locus YNL307C, strain MCK1, hits give low values 0.0641 | S. cerevisiae deletion strains, locus YNL322C, strain KRE1 (second series), hits give low values 0.0632 | S. cerevisiae deletion strains, locus YNL322C, strain KRE1, hits give low values 0.0468 | S. cerevisiae deletion strains, locus YNR049C, strain mso1, hits give low values 0.0543 | S. cerevisiae deletion strains, locus YNR052C, strain pop2, hits give low values 0.061 | S. cerevisiae deletion strains, locus YOL006C, strain TOP1, hits give low values 0.0904 | S. cerevisiae deletion strains, locus YOL012C, strain htz1 0.178 | S. cerevisiae deletion strains, locus YOL147C, strain pex11, hits give low values 0.0589 | S. cerevisiae deletion strains, locus YOR001W, strain rrp6, hits give low values 0.0639 | S. cerevisiae deletion strains, locus YOR061W, strain CKA2, hits give low values 0.0446 | S. cerevisiae deletion strains, locus YOR069W, strain VPS5, hits give low values 0.0457 | S. cerevisiae deletion strains, locus YOR070C, strain gyp1, hits give low values 0.0575 | S. cerevisiae deletion strains, locus YOR080W, strain dia2, hits give low values 0.0641 | S. cerevisiae deletion strains, locus YOR083W, strain WHI5, hits give low values 0.0608 | S. cerevisiae deletion strains, locus YOR106W, strain vam3, hits give low values 0.0597 | S. cerevisiae deletion strains, locus YOR136W, strain idh2, hits give low values 0.0686 | S. cerevisiae deletion strains, locus YOR144C, strain elg1, hits give low values 0.0566 | S. cerevisiae deletion strains, locus YOR184W, strain ser1, hits give low values 0.065 | S. cerevisiae deletion strains, locus YOR231W, strain MKK1, hits give low values 0.125 | S. cerevisiae deletion strains, locus YOR265W, strain rbl2, hits give low values 0.0558 | S. cerevisiae deletion strains, locus YOR270C, strain vph1, hits give low values 0.0908 | S. cerevisiae deletion strains, locus YOR290C, strain snf2, hits give low values 0.0723 | S. cerevisiae deletion strains, locus YOR316C, strain cot1, hits give low values 0.0555 | S. cerevisiae deletion strains, locus YPL051W, strain arl3, hits give low values 0.0607 | S. cerevisiae deletion strains, locus YPL055C, strain LGE1, hits give low values 0.0725 | S. cerevisiae deletion strains, locus YPL078C, strain atp4, hits give low values 0.0632 | S. cerevisiae deletion strains, locus YPL106C, strain sse1, hits give low values 0.0983 | S. cerevisiae deletion strains, locus YPL240C, strain hsp82, hits give low values 0.0533 | S. cerevisiae deletion strains, locus YPL241C, strain CIN2, hits give low values 0.0538 | S. cerevisiae deletion strains, locus YPL256C, strain CLN2, hits give low values 0.135 | S. cerevisiae deletion strains, locus YPR119W, strain clb2, hits give low values 0.0599 | S. cerevisiae deletion strains, locus YPR141C, strain kar3, hits give low values 0.0633 | S. cerevisiae deletion strains, locus YPR163C, strain tif3, hits give low values 0.0679 | S. cerevisiae deletion strains, locus YPR167C, strain met16, hits give low values 0.0597 | S. cerevisiae deletion strains, strain wtn01, hits give low values 0.0565 | S. cerevisiae strains, strain wild type, hits give low values 0.0464
